PubChem BioAssay AID1347416 (National Center for Advancing Translational Sciences (NCATS), 2020)
Out of some 4,100 compounds screened, about 1,600 (39%) were called active. Another 25% or so got no clear call; they are omitted. Some of the results follow. Unmarked numbers belong to inactive results. The call rests on the fitted dose curve; in most records, active means well fitted inhibition curve with a large enough effect; inconclusive means small, poorly fitted or top-dose-only effect; inactive means no such curve, though single readings can be large or run the other way.

Experiment: qHTS Validation assay for Inhibitors of Plasmodium falciparum Dd2 growth in vitro; further: nearly all actives have a fitted effect of over 70% in size
Conditions: P. falciparum Dd2 in RBCs, SYBR Green growth, 72 h; series mostly up to 28.7 µM; activity change, negative = inhibition: at the top concentration
Outline: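 P. falciparum Dd2-infected red blood cells (2.5% hematocrit, 0.3% parasitemia) grown 72 h at 37 °C under 5% O2 with compounds in a titration, 29 uM to 0.5 nM final. Growth read as SYBR Green-1 fluorescence after ~16 h lysis; artesunate 300 nM as positive control.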
On the % scale 0 is the no-effect control and ±100 the full control effect; potency means the concentration at half of the fitted maximal effect.

SMILES | activity change, negative = inhibition | Potency
COc1ccc(-c2noc(-c3cccn3CC(=O)NC(C)C)n2)cc1F | 14.4% | –
Cc1cc(C)n(Cc2ccc(C(=O)N3CCC(c4noc(-c5cccnc5)n4)C3)o2)n1 (stereo unspecified) | 5.3% | –
COc1cc(OC)c(NC(=O)N2CCc3cc(S(=O)(=O)N4CCC(C)CC4)ccc32)cc1Cl | 39.5% | –
Cc1ccccc1Oc1nc(-c2ccccn2)nc2ccccc12 | – | 6.68 µM (active)
COc1ccc(-c2c3c(nc4sc(C(=O)Nc5ccc(Cl)cc5)c(N)c24)CC(C)(C)CC3=O)cc1 | – | 0.376 µM (active)
CC(C)Cc1nc2nccc(-c3cccs3)n2n1 | 4.53% | –
CN(C)C(=O)C1CN(C(=O)NC2CCCCC2)CC12CCOCC2 (stereo unspecified) | 13.2% | –
CN(C)S(=O)(=O)N1CCC(N2C(=O)C(OCC3CC3)C23CCCCC3)CC1 (stereo unspecified) | -24% | –
O=C(c1ccccc1-c1ccccc1)N1CCC(c2ncc[nH]2)CC1 | 11.4% | –
COc1ccccc1CC(=O)NCCn1ccn2nc(-c3ccc(C)c(C)c3)cc2c1=O | -25.6% | –
CCOc1ccc(C(=O)Nc2cccc(-c3nnc4n3CCCC4)c2)cc1 | -14.3% | –
COc1cc(NS(=O)(=O)c2cnc(N)nc2)cc(OC)c1 | 0% | –
COc1cc(C2CC(=O)Nc3cc4c(cc32)OCCO4)cc(Br)c1OC (stereo unspecified) | – | 5.31 µM (active)
Cc1nc([C@@H]2CN(C(=O)c3nccc4ccccc34)C[C@H]2C(N)=O)n[nH]1 | 5.68% | –
Cc1ccc(-n2c(C)cc(C(=O)OCC(=O)N(C)C3CCS(=O)(=O)C3)c2C)cc1 (stereo unspecified) | – | 4.73 µM (active)
Cc1noc(C)c1-c1cc2c(cc(C)n2CCN(C)C)c(-c2cccc(O)c2)n1 | – | 17.2 µM (active)
COc1ccc(CC(=O)NCc2ccccn2)cc1OC | – | 7.5 µM (active)
O=C(Nc1ccc(Cl)cc1)N1CCC2(CC1)CCN(Cc1cccs1)c1ccccc1O2 | – | 8.41 µM (active)
Cc1cn2nc(C(=O)N3CCC(NC(=O)c4ccc(F)cc4)CC3)cc2c(=O)[nH]1 | 9.32% | –
Cc1ccc(S(=O)(=O)N2CCC(C(=O)NCC3CC3)CC2)cc1 | 18.4% | –
CCOC(=O)c1[nH]c(Cc2[nH]c(C(=O)OCC)c(C)c2CCC(=O)OC)c(CCC(=O)OC)c1C | – | 5.31 µM (active)

SMILES | activity change, negative = inhibition | Potency
CCCN(CC1CCOC1)S(=O)(=O)c1ccc(C)c(C)c1 (stereo unspecified) | 13.2% | –
CC(=O)Nc1ccc(CN2CCn3c(nn(-c4ccc(Cl)cc4)c3=O)C2)cc1 | 14.2% | –
O=C(c1cnc2n1CCN(CCc1ccccc1)CC2)N1CCC(c2ccccc2)CC1 | -14.7% [at 43.1 µM] | –
COc1ccccc1N1CCN(C(=O)CNS(=O)(=O)c2ccc(Br)s2)CC1 | 40.1% | –
COc1ccc(-c2c(C)nn3c(N)c(C#N)cnc23)cc1OC | – | 1.68 µM (active)
Cc1ccc(C(=O)N2CCCC(n3cc(-c4nc(-c5ccccc5)no4)nn3)C2)cc1 (stereo unspecified) | 0.926% | –
CC1(c2ccccc2)N(Cc2ccccc2)C(=O)OC12CCN(Cc1cccc(O)c1)CC2 (stereo unspecified) | – | 8.41 µM (active)
CCc1ccc(-c2nn(CC(=O)NC3CCCCC3)c3c2cnc2ccc(OC)cc23)cc1 | – | 9.44 µM (active)
O=C(c1cccc(O)c1)N1CC=C(c2cnc3cnc(-c4ccccc4)cn23)CC1 | – | 9.68 µM (active)
CN1CCN(C(=O)c2ccc3c(c2)N(Cc2ccc(C(F)(F)F)cc2)C(=O)c2ccccc2S3)CC1 | – | 0.531 µM (active)
COc1ccccc1C(=O)N1CC(CNC(=O)C2CC2)C2(C1)CN(c1ccccc1)C2 (stereo unspecified) | 8.56% [at 43.1 µM] | –
Cc1ccc(C)c(-c2cc3c(=O)n(CCNC(=O)c4cccc(N(C)C)c4)ccn3n2)c1 | 0.608% | –
Oc1ccc(Br)cc1-c1cc(-c2ccc(Cl)cc2)n[nH]1 | – | 2.66 µM (active)
CC(C)CCNC(=O)c1cnc2c(c1)N(C(=O)Cc1cn(C)c3ccccc13)CCC2 | -13% [at 43.1 µM] | –
CNC(=O)[C@@H]1C[C@@H](n2cc(CN(C)C(=O)c3cc(F)ccc3Cl)nn2)CN1 | 1.69% | –
CCCCC(=O)Nc1nc(C)c(-c2csc(Nc3cc(OC)ccc3OC)n2)s1 | – | 9.44 µM (active)
Cc1ccc(C(=O)c2cc(C)sc2NC(=O)CN2CCN(C(=O)c3ccco3)CC2)cc1 | – | 7.5 µM (active)
Cc1ccc(CN2CCCN(Cc3ccncc3)C(c3ccccc3)CC(=O)NCC2)s1 (stereo unspecified) | – | 2.66 µM (active)
Cc1ccc(NC(=O)c2cnc(-c3ccccc3)nc2-c2ccncc2)c(Br)c1 | – | 9.44 µM (active)
Cc1ccc(OC2(C(=O)NC(C)c3nn[nH]n3)CCNCC2)cc1 (stereo unspecified) | 22.1% | –
CCOC(=O)C1=C(C)NC(=O)CC1c1cc(OC)c(OC)cc1Br (stereo unspecified) | – | 5.31 µM (active)

SMILES | activity change, negative = inhibition | Potency
O=C(Nc1ccc(F)cc1F)N1CCOc2ccc(CN3CCc4ccccc4C3)cc2C1 | – | 16.8 µM (active)
CC1CCc2cc(F)ccc2N1C(=O)CSc1nnc2c(n1)[nH]c1ccccc12 (stereo unspecified) | – | 7.5 µM (active)
CC(=O)N1CCN(C(=O)C[C@@H]2CCNC[C@@H]2Cc2cc(CSc3ccccc3)on2)CC1 | -1% | –
O=C1C2=C(Nc3ccccc3SC2c2ccco2)c2ccccc21 (stereo unspecified) | – | 4.73 µM (active)
CCN1CCCC1CNc1ncnc2c1[nH]c1ccc(Cl)cc12 (stereo unspecified) | – | 2.99 µM (active)
CCCN1C(=O)Cc2cc(C(=O)NCc3ccc(C)c(C)c3)ccc21 | -22.2% | –
COc1ccc(CNC(=O)C2=C(C)C(=O)OC23CCC(C)CC3)cc1 (stereo unspecified) | 4.46% | –
CCOC(=O)c1cnc2ccc(OC)cc2c1Nc1ccc(N2CCN(C)CC2)cc1 | – | 1.68 µM (active)
CCN1CCN(c2cc(C)c3cc(NC(=O)c4cccc(Cl)c4)ccc3n2)CC1 | – | 4.73 µM (active)
CCN1CCN(C(=O)c2ccc(-c3nnc4ccc(NC(=O)C5CC5)cn34)cc2)CC1 | – | 6.68 µM (active)
Cc1nnc([C@H]2CCN(Cc3c[nH]c4ccccc34)C2)o1 | -16.6% [at 57.5 µM] | –
COc1cccc(C2C(C(=O)Nc3ccc(C)cc3C)=C(C)Nc3c(C(=O)Nc4ccccc4)cnn32)c1 (stereo unspecified) | – | 2.11 µM (active)
COc1ccc(-c2nc3sc(CCNC(=O)c4ccc(C(C)(C)C)cc4)c(C)n3n2)cc1 | – | 2.11 µM (active)
CC(C)Sc1nc2sc3c(c2c(=O)n1Cc1ccccc1)CCCC3 | -20% | –
COCCNC(=O)c1nc(-c2ccc([S+](C)(=O)[O-])cc2)c2ccccn12 | -0.0535% | –
Cc1nc2ccc(NC(=O)c3cc(S(=O)(=O)N(C)c4ccccc4)ccc3Cl)cc2s1 | – | 0.842 µM (active)
CC(C)N1CCC(NC(=O)NC2CCCCC2)CC1 | 42.7% | –
Cc1ccc(-c2cc(C(F)(F)F)n3ncc(C(=O)N4CCCCC4c4cccnc4)c3n2)cc1 (stereo unspecified) | – | 1.88 µM (active)
CCOC(=O)COn1c(-n2nc(C)cc2C)nc2ccccc2c1=O | – | 9.44 µM (active)
